These results are taken from PubChem BioAssay (NCATS).

The structures appear in SMILES notation. Values joined by “and” are separate entries in the source; they are usually repeats but may differ in a detail not shown here. Equal entries are not always repeated. Unmarked numbers belong to inactive results. Results filed as inconclusive are left out. Active and inactive are the calls of the source. Unless noted, calls come from the whole dose curve; as a rule, active = well fitted curve in either direction with a large enough effect (not every such curve was filed as active); inconclusive = small, poorly fitted or top-dose-only effect, or another doubt; inactive = flat fitted curve, though single readings scatter.

Assay [1] in a line: AP1 Signaling Pathway (AID 357). Note: % is set by controls: 0 for no effect and ±100 for the full control effect. The settings on record: ME-180 AP-1-bla reporter, EGF-induced, beta-lactamase ratio, 5 h; at 17.2 µM (top of the series) unless noted. The method in brief:
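AP-1-bla ME-180 cells with beta-lactamase reporter under AP-1 response element, stimulated with EC50 EGF; compounds titrated, 5 hours at 37 degrees Celsius. CCF4 read at 460/530 nm ratio; positive and negative modulators judged by AC50.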

Assay [2] is described as follows: NFAT Signaling Pathway (AID 444).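 Note: carbachol stimulus at about its EC50 of 1 µM final; % is set by controls: 0 for no effect and ±100 for the full control effect.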 The settings on record: Jurkat NFAT-bla M1, carbachol, beta-lactamase ratio, 5 h; at 17.2 µM (top of the series) unless noted. The method in brief: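 Read-out: CCF4 FRET ratio (460 nm/530 nm) after 1 h RT dye loading, used for %activity and AC50 from titration series. Cells: Jurkat NFAT-β-lactamase/M1 line, treated with compound plus 1 uM carbachol for 5 h, 37 °C.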

The nature of assay [3]: Stat Signaling Pathway (AID 446).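 Note: ME-180 cervical cancer cells given 40 pM IL-6 alongside compound; SIE-controlled beta-lactamase reporter measured as 460/530 nm FRET emission ratio; % is set by controls: 0 for no effect and ±100 for the full control effect.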 The settings on record: ME-180 (cervical carcinoma) SIE beta-lactamase reporter, IL-6 stimulated, 5 h; at 17.2 µM (top of the series) unless noted. The method in brief: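 FRET read-out (405 nm excitation, 460/530 nm emission) of a beta-lactamase reporter under a STAT-inducible element in ME-180 cervical carcinoma cells. Cells with compound receive 40 pM IL-6 for 5 h. Values are normalised to AC90 stimulation and AC90 JAK-inhibitor controls.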

The target in assay [4] is Glucocorticoid receptor (Homo sapiens) (UniProt P04150). The experiment in a line: GR-GFP Redistribution (AID 450;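 active = compounds whose dose series gives a full or clear partial fitted curve of increased nuclear translocation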; note: potency is the fitted concentration of half-maximal effect). The settings on record: U2OS GR-GFP nuclear translocation, laser cytometry, 2 h.
The target is the same in assay [5]. The assay is described as follows: GR-EFC Redistribution (AID 451; calls by dose curve; note: potency is the fitted concentration of half-maximal effect). As to conditions: CHO-K1 GR-EFC translocation, beta-gal luminescence, 2 h. The method in brief:
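Translocation of GR-ED fusion to nuclear EA restores b-gal, read by luminescence after 1 h room-temperature detection. Engineered CHO-K1 biosensor cells, 1,000/well, exposed 2 h at 37 C to titrations up to 46 uM final.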

The target of assay [6] is Mitogen-activated protein kinase 10 (Mus musculus) (UniProt Q61831). The assay is described as follows: JNK3 AlphaScreen Assay (AID 530).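 Note: kinase came from lysate of stimulated human HepG2 cells; signal reports phosphorylation of biotinylated GST-cJun 1-79 at Ser73 with 10 µM ATP; % is set by controls: 0 for no effect and ±100 for the full control effect.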 Put shortly: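 Kinase buffer: 20 mM Tris-HCl pH 7.6, 10 mM MgCl2, 1 mM DTT, 0.1 mM Na3VO4, 0.01% Tween-20; ATP 10 uM. Substrate biotin-GST-cJun(1-79), enzyme from activated HepG2 lysates. Detection by Ser73 phospho-antibody AlphaScreen.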

For assay [7], the target named is 3',5'-cyclic-AMP phosphodiesterase 4B (Homo sapiens) (UniProt Q07343). The assay is described as follows: qHTS Assay for Inhibitors of PDE-IV (AID 607; active = well fitted activation curve with a large enough effect in the main read-out, with a control signal flat, not every such curve was filed as active; note: % of control where 0% means no effect). Put shortly: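 Cell-based read-out of cAMP via a modified cyclic nucleotide-gated channel and membrane potential dye (535/590 nm) in HEK293 cells expressing PDE4 endogenously. Compounds tested up to 22.9 uM final; 100 uM RO 20-1724 reference.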
Background: Quantitative high-throughput screening tests each substance at several concentrations.

A short description of assay [8]: Cell Viability - BJ (AID 421; calls by dose curve;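 note: potency is the fitted concentration of half-maximal effect; cells exposed to compound for 40 hours at 37 °C before readout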). As to conditions: BJ fibroblast viability, qHTS. Put shortly: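 Cytotoxicity as drop in intracellular ATP (CellTiter-Glo, 20 min RT) after 40 hr compound exposure of BJ fibroblasts at 37 °C. Titrations scaled between DMSO and 100 uM tamoxifen, Hill-fitted for AC50.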
Assay [9] in a line: Cell Viability - Jurkat (AID 426;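 active = dose-dependent loss of cell ATP signal giving a full or clear fitted curve, ranked by lower potency value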;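 note: potency is the fitted concentration of half-maximal effect; cells exposed to compound for 40 hours at 37 °C before ATP read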). The settings on record: qHTS. The method in brief:
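Luminescent ATP read-out (CellTiter-Glo, 20 min at room temperature) after 40 hr compound exposure at 37 °C of Jurkat E6-1 cells, 5000/well. Decreased ATP taken as cytotoxicity; AC50 from standard Hill equation.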

A short description of assay [10]: Cell Viability - Hek293 (AID 427;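 active = compounds whose dose-response curve shows a full or clear partial loss of cell viability, called from curve shape rather than a numeric limit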;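 note: potency is the fitted concentration of half-maximal effect; cells exposed to compound for 40 hours at 37 °C before reading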). As to conditions: qHTS. Put shortly:
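Luminescent ATP content (CellTiter-Glo, 20 min at room temperature) was measured after a 40 hr, 37 °C compound exposure of HEK293 cells. AC50 values came from Hill-equation fits of qHTS concentration-response data normalized to DMSO and 100 uM tamoxifen.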

Assay [11] in a line: Cell Viability - HepG2 (AID 433; calls by dose curve;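 note: potency is the fitted concentration of half-maximal effect; potency for ATP loss meaning cytotoxicity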). The settings on record: qHTS. Put shortly:
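Cytotoxicity is scored as loss of intracellular ATP in HepG2 cells exposed to compounds for 40 h. Concentration-response curves, normalized to DMSO and 100 uM tamoxifen, give AC50 values.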

Assay [12] in a line: Cell Viability - SK-N-SH (AID 435; calls by dose curve; note: potency is the fitted concentration of half-maximal effect). As to conditions: SK-N-SH neuroblastoma cell viability qHTS. The method in brief:
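Cells seeded at 1500 per well and incubated 5 hr at 37 °C. Compound added, then 40 hr at 37 °C. CellTiter-Glo added, 20 min at room temperature, luminescence read.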

The nature of assay [13]: Cell Viability - N2a (AID 540; active = well fitted curve in the direction sought with a large enough effect; an effect the other way counts as inactive or inconclusive;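 note: plate controls were DMSO alone for no effect and tamoxifen control for full effect; nearly all actives have a fitted effect of over 45% in size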). As to conditions: N2a mouse neuroblastoma cell viability; activity change, negative = cytotoxicity: at 92.2 µM (top of the series). The method in brief: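 N2a mouse neuroblastoma, 1500 cells/well, 5 hr settle; compound 40 hr, 37 °C; CellTiter-Glo 20 min RT; luminescence; Hill-fit AC50.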
Assay [14] can be described thus: Cell Viability - NIH 3T3 (AID 541; active = well fitted curve in the direction sought with a large enough effect; an effect the other way counts as inactive or inconclusive;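 note: plate controls were DMSO alone for no effect and tamoxifen positive control for full effect; nearly all actives have a fitted effect of over 25% in size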). The settings on record: NIH 3T3 cell viability, qHTS; activity change, negative = cytotoxicity: at 92.2 µM (top of the series). The method in brief: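 qHTS format; 40 hr compound exposure, 37 °C; CellTiter-Glo luminescence (cellular ATP) read-out after 20 min at RT. Decrease in ATP = cytotoxicity; AC50 from standard Hill fit.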

A short description of assay [15]: Cell Viability - HUV-EC-C (AID 542; active = well fitted curve in the direction sought with a large enough effect; an effect the other way counts as inactive or inconclusive; note: % is set by controls: 0 for no effect and ±100 for the full control effect; nearly all actives have a fitted effect of over 35% in size). The method in brief: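 Luminescent ATP read-out (CellTiter-Glo, 20 min room temperature) after 40 hr compound treatment of HUV-EC-C cells at 37 °C. Concentration-response data fitted with the standard Hill equation to give AC50; tamoxifen and doxorubicin served as positive controls.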
Assay [16] can be described thus: Cell Viability - H-4-II-E (AID 543; active = well fitted curve in the direction sought with a large enough effect; an effect the other way counts as inactive or inconclusive; note: % is set by controls: 0 for no effect and ±100 for the full control effect; nearly all actives have a fitted effect of over 35% in size). The method in brief:
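qHTS, rat hepatoma H-4-II-E, 1500 cells/well; 40 hr compound exposure, 37 °C; CellTiter-Glo ATP luminescence after 20 min RT; AC50 by standard Hill fit.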

A short description of assay [17]: Cell Viability - Renal Proximal Tubule (AID 545; active = well fitted curve in the direction sought with a large enough effect; an effect the other way counts as inactive or inconclusive;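 note: 0% = DMSO only and -100% = 100 µM tamoxifen; nearly all actives have a fitted effect of over 40% in size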). Put shortly: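 Cytotoxicity is scored as a concentration-dependent drop in cellular ATP in primary rat renal proximal tubule cells exposed for 40 hr. AC50 derives from Hill modelling.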
Assay [18] in a line: Cell Viability - Mesenchymal (AID 546; active = well fitted curve in the direction sought with a large enough effect; an effect the other way counts as inactive or inconclusive;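 note: cells exposed to compound for 40 hours before reading; 0% = DMSO only and -100% = 100 µM tamoxifen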). Put shortly:
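CellTiter-Glo luminescence (intracellular ATP, 20 min room temperature) after 40 hr compound exposure at 37 °C of 1000 glomerulus-derived human kidney mesenchymal cells/well; AC50 values obtained by fitting qHTS concentration-response data to the Hill equation.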

Assay [19] can be described thus: Cellular Toxicity (caspase-3) HepG2 (AID 654; active = well fitted curve in the direction sought with a large enough effect; an effect the other way counts as inactive or inconclusive;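 note: cells exposed to compound for 16 hours before reading; 0% = DMSO alone and 100% = caspase signal from 100 µM tamoxifen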). The method in brief: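 Luminescent Caspase-Glo 3/7 readout after 16 hr compound exposure of human hepatocellular carcinoma HepG2 cells at 37 °C; qHTS concentration-response, normalized DMSO = 0%, 100 uM tamoxifen = 100%; AC50 by standard Hill equation.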
A short description of assay [20]: Cellular Toxicity (caspase-3) Jurkat (AID 655; active = well fitted curve in the direction sought with a large enough effect; an effect the other way counts as inactive or inconclusive;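 note: cells exposed to compound for 16 h at 37 °C before reading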). The method in brief: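 Caspase 3/7 activation is scored as increased luminescence in Jurkat cells cultured with compound for 16 hours in complete medium. AC50 values come from Hill fits of qHTS concentration-response data normalized to DMSO and 100 uM tamoxifen controls.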

Glucocorticoid receptor (Homo sapiens), sequence (P04150 whole entry, looked up): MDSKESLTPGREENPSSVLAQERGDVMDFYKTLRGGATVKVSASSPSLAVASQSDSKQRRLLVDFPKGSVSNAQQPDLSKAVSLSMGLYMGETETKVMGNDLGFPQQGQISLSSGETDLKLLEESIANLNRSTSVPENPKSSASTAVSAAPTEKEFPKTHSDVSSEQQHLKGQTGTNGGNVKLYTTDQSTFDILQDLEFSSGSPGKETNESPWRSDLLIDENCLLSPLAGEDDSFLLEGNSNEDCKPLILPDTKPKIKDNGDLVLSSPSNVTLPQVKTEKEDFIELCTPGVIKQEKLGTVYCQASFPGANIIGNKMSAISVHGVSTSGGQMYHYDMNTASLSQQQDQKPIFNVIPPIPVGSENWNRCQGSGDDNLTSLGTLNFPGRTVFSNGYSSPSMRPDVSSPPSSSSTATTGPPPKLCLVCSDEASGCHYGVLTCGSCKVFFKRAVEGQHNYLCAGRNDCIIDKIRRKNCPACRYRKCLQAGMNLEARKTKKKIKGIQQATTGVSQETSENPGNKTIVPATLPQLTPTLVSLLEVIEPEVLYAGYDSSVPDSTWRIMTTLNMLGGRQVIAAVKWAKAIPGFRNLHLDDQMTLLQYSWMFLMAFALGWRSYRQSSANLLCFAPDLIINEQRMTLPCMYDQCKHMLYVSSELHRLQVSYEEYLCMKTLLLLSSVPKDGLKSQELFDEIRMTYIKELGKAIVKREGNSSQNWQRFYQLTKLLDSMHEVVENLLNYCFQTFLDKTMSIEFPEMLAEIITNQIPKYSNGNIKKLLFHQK
3',5'-cyclic-AMP phosphodiesterase 4B (Homo sapiens), sequence (Q07343 whole entry, looked up): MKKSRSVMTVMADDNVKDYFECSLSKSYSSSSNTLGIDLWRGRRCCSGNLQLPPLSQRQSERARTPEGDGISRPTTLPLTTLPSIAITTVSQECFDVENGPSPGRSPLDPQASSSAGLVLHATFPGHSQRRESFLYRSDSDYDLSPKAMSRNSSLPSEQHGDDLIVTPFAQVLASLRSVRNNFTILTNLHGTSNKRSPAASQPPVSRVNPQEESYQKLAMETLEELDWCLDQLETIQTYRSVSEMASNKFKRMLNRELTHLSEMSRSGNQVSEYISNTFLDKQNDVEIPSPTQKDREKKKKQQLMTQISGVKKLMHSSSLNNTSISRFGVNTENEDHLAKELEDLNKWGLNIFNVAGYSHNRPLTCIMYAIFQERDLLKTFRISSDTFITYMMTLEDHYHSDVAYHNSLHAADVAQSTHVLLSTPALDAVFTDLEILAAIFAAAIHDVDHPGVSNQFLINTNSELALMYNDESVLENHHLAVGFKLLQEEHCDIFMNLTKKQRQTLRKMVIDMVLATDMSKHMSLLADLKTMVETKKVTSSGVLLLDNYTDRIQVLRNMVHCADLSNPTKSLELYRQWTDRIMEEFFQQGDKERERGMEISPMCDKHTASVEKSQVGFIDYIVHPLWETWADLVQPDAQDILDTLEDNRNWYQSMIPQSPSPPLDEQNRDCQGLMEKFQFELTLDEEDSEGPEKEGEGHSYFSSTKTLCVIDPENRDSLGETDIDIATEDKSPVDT

As to `Nc1[nH]c(=O)ncc1F`, the activity change, negative = inhibition is 0.602% in [1] and 0.663% in [2]. Besides, in assay [3], the activity, negative = inhibition was -4.22%. For the same molecule, the Potency in [4] and in assay [5] was over 20.6 µM throughout. Besides, the Potency entry in assay [6] was “inactive”. Moreover, the result in assay [7] was inactive.

Regarding `CCN(CC)CC#CCOC(=O)C(O)(c1ccccc1)C1CCCCC1` (stereo unspecified), the activity change, negative = inhibition was -4.6% in assay [1] and -93% (active) in assay [2]. In addition, the activity, negative = inhibition in [3] is 0.633%. In addition, the Potency in assay [4] is over 20.6 µM.

As to `NC(=O)c1cccc(N)c1`, the activity change, negative = inhibition was 11.6% [at 38 µM] in [1] and 1.89% [at 38 µM] in assay [2]. For the same molecule, the activity, negative = inhibition in [3] was 1.75% [at 38 µM]. For the same molecule, the Potency in assay [4] and in [5] was over 46 µM each time. For the same molecule, the Potency entry in assay [6] was “inactive”. Besides, in assay [7], the molecule was classed as inactive.

For the molecule `Cc1nnc(NS(=O)(=O)c2ccc(N)cc2)s1`, the activity change, negative = inhibition was 7.08% and 5.89% in assay [1]; 16.1% and -9.52% in assay [2]. Moreover, the Potency in assay [8], in assay [9], in assay [10], in assay [11] and in assay [12] was over 92 µM in each case. The activity, negative = inhibition in [3] is 0.539% and 1.42%. The Potency result in assay [6], in assay [13], in assay [15], in assay [16], in assay [17] and in [18] was “inactive” throughout. Moreover, the Potency entry in assay [19] is “inactive”. In addition, the activity change, negative = cytotoxicity in assay [14] is -22.7%. Moreover, the call in assay [7] and in assay [20] was inactive.

`COc1ccc2c(c1)c(CC(=O)OCC(=O)O)c(C)n2C(=O)c1ccc(Cl)cc1`: the activity change, negative = inhibition in assay [1] was -9.7% and -8.22%; in assay [2] it was 2.54% and 1.97%. In assay [3], the activity, negative = inhibition was 1.57% and -16%. For the same molecule, the Potency in assay [4] and in assay [5] was over 20.6 µM in each case. Further, in assay [6], the Potency entry was “inactive”. Further, the molecule was called inactive in assay [7].

In the case of `Cc1ncc([N+](=O)[O-])n1CCO`, the activity change, negative = inhibition in [1] is 7.25% and 11.7%; in [2], -4.16% and -8.01%. Besides, the Potency in assay [8], in [9], in [10], in [11] and in [12] was over 92 µM each time. Further, the activity, negative = inhibition in assay [3] was 4.79% and 0.586%. Also, the Potency entry in assay [6], in [13], in assay [15], in assay [16], in assay [17] and in assay [18] was “inactive” in each case. In addition, the Potency result in assay [19] was “inactive”. For the same molecule, the activity change, negative = cytotoxicity in [14] was -7.75%. For the same molecule, the result in assay [7] and in [20] was inactive.
